The list is not random: actives were taken first. Their share in the collection is about 7.6%.
BRCA1 expr act: activators of BRCA1 expression; MCF7-BRCA1-FFLuc reporter, luminescence, 48 h; response scale: scaled: vehicle 0%, 10 µM genistein 100%; Potency, µM (top dose mostly 46.1 µM), without a hit: top-dose activation, hits mostly activators; hit rate 1.1% among 380,000; AID 624202; further: potency means the concentration at half of the fitted maximal effect; nearly all actives have a fitted effect of over 80% in size
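Quantitative HTS in MCF7 cells stably reporting BRCA1 expression via firefly luciferase. Compound treatment lasts 48 h at 37 °C in phenol-red free MEM. Activation is expressed relative to genistein at 10 microM and DMSO.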
RORgamma inh: blocks mouse ROR gamma transcriptional activity | P51450 | Drosophila S2 Gal4-RORgamma UAS-luciferase reporter, 20 h | Potency, µM (highest dose often 53.6 µM), for the others: at the highest dose activity change, negative = inhibition, hits mostly inhibitors | hit rate 5.4% among 310,000; further: potency means the concentration at half of the fitted maximal effect; on the % scale 0 is the no-effect control and ±100 the full control effect; nearly all actives have a fitted effect of over 60% in size
Target sequence (P51450 whole entry, looked up, the tested form may be a part): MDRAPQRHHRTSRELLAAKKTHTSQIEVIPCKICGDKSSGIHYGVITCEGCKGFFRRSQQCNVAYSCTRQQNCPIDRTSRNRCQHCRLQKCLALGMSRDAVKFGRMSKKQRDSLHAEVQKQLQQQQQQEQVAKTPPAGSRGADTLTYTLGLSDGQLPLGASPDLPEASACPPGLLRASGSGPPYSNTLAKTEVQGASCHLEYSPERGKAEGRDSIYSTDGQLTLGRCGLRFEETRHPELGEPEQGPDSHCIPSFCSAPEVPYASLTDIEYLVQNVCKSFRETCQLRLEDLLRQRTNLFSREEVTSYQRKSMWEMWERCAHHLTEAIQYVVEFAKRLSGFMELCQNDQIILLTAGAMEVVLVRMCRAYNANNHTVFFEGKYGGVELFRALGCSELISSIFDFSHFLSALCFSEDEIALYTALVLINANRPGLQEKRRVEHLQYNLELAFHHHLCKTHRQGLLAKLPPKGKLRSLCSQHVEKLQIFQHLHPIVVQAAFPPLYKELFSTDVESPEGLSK
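Schneider cells (Drosophila), stable Gal4 DBD–ROR gamma + UAS-luc; 1 hr cmpd preincubation; Cu2+ induction 700 uM final; 20 hr ambient; luminescence.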
ELG1 DNA repair: inhibitors of ELG1-dependent DNA repair in HEK293T cells | AID 504467 | hit rate 2.3% among 330,000 | HEK293T ELG1-luciferase reporter, luminescence, 16 h; DNA damage induced by 5-fluorouridine | Potency, µM (highest dose often 46.1 µM), without a hit: at the highest dose activity change, negative = inhibition, hits mostly inhibitors; further: potency means the concentration at half of the fitted maximal effect; on the % scale 0 is the no-effect control and ±100 the full control effect; nearly all actives have a fitted effect of over 55% in size
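HEK293T cells expressing luciferase-tagged ELG1 (2,000/well) received 5-Fluorouridine plus compound or DMSO for 16 hr at 37 °C. Luciferase was read by ONE-Glo luminescence after 30 min at room temperature.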
p53 reactivator: re-activators of mutant p53; hit rate 0.063% among 320,000; H1299 p53-A138V BP100-luciferase reporter, luminescence, 24 h; Potency, µM (titrated, usually from 92.2 µM), for inactives: at the top dose activity change, positive = activation, hits mostly activators; further: potency means the concentration at half of the fitted maximal effect; % of control where 0% means no effect; nearly all actives have a fitted effect of over 45% in size
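H1299 (p53-null), stable ts p53-A138V + BP100-Luc; 1000 cells/well, Opti-MEM/10% FBS; cpd 4 pt, 1:5; 24 h, 37 deg C, 5% CO2; detection reagent 10 min RT; luminescence.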
Giardia kill: kills Giardia lamblia | Giardia lamblia trophozoite viability | activity change, % at 7.66 µM, hits read low | hit rate 0.15% among 340,000 | AID 540267; in the data active means activity change below about -80%; inconclusive means between about -30% and that limit;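 further: parasites exposed to compound for two days anaerobically before the ATP read; on the % scale 0 is the no-effect control and ±100 the full control effect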
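Media and compound were dispensed first, then trophozoites at 100 cells/well; plates sat 48 hrs at 37 deg C without oxygen before ATP luminescence reagent was added and read after 15-30 min at room temperature.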
VP16 counter: counter-screen for ROR gamma inhibitors: Gal4-VP16 reporter. Drosophila S2 Gal4-VP16 UAS-luciferase, luminescence, 20 h. Potency, µM (titrated, usually from 53.6 µM), inactives show at the highest dose activity, negative = inhibition, actives largely listed as inhibitors. hit rate 3.5% among 310,000. AID 2546;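 further: Gal4-VP16 expression switched on by copper sulfate through the metallothionein promoter; potency means the concentration at half of the fitted maximal effect; on the % scale 0 is the no-effect control and ±100 the full control effect; nearly all actives have a fitted effect of over 50% in size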
* marks the source's active call; other numbers are inactive results; [ ] = another dose, or the depositor's remark. Unless noted, the call rests on the fitted dose curve; in most records, active means well fitted curve in the direction sought with a large enough effect; inconclusive means small, poorly fitted or top-dose-only effect, or another doubt; inactive means no such curve, though single readings can be large; an effect the other way counts as inactive or inconclusive.

Results for COC(=O)c1ccc(C(=O)Nc2ccc(C(C)C)cc2N)cc1 ?
BRCA1 expr act: 11.2µM*; RORgamma inh: 34.7%; ELG1 DNA repair: inconclusive; p53 reactivator: 14.9%; Giardia kill: 16.6; VP16 counter: 4.6%

What do the screens show for `Nc1c(N)c2ccccc2oc1=O`?
BRCA1 expr act: -25.1%; RORgamma inh: 30.3%; ELG1 DNA repair: inconclusive; p53 reactivator: 12.0%; Giardia kill: -3.0; VP16 counter: 16.4%

Results for On1c(-c2ccc(Cl)cc2Cl)nc2ncccc21 ?
BRCA1 expr act: 0.5%; RORgamma inh: -8.8%; ELG1 DNA repair: 0.0%; p53 reactivator: 2.6%; Giardia kill: -8.1; VP16 counter: 3.0%

How did COc1ccc(NC(=S)NCCc2ccccc2)c(OC)c1 do in these assays?
BRCA1 expr act: 0.1%; RORgamma inh: 11.2µM*; ELG1 DNA repair: -4.1%; p53 reactivator: -7.6%; Giardia kill: -17.8; VP16 counter: 17.8µM*

What do the screens show for `Cc1nnc(NC(=O)CSC2CCCCC2)s1`?
BRCA1 expr act: -0.4%; RORgamma inh: 22.4µM*; ELG1 DNA repair: 12.7%; p53 reactivator: 10.8%; Giardia kill: 7.1; VP16 counter: -19.8%

Results for CCOC(=O)c1sc2nc(C)nc(NCc3cccnc3)c2c1C ?
BRCA1 expr act: -2.2%; RORgamma inh: 38.5%; ELG1 DNA repair: 14.6µM*; p53 reactivator: -3.6%; Giardia kill: 6.7; VP16 counter: 6.0%

Results for N#Cc1ccsc1NC(=O)c1cccc([N+](=O)[O-])c1 ?
BRCA1 expr act: -1.0%; RORgamma inh: 39.6%; ELG1 DNA repair: 5.8µM*; p53 reactivator: 3.3%; Giardia kill: -0.8; VP16 counter: 8.6%

What do the screens show for `Cc1cccc(C)c1OCC(=O)Nc1ccc2c(c1)OCCO2`?
BRCA1 expr act: 82.8%; RORgamma inh: -36.6%; ELG1 DNA repair: inconclusive; p53 reactivator: 9.2%; Giardia kill: 0.6; VP16 counter: 2.24µM*

How did CCCCSc1nc(C)cc(SCC(=O)N/N=C/c2cccc(OC)c2O)n1 do in these assays?
BRCA1 expr act: -77.6%; RORgamma inh: 0.282µM*; ELG1 DNA repair: -0.8%; p53 reactivator: 9.8%; Giardia kill: 9.2; VP16 counter: 1µM*

Results for C=C(C)Cn1c2ccc(NC(=O)CCc3cccnc3)cc2c(=O)n1C ?
BRCA1 expr act: -8.3%

What do the screens show for `Cc1ccc(Nc2nc(C(=O)N3CCC(C(=O)N4CCN(C)CC4)CC3)cs2)cc1`?
BRCA1 expr act: 0.0%; RORgamma inh: -2.9%; ELG1 DNA repair: 11.9%; p53 reactivator: 6.5%; Giardia kill: 12.4; VP16 counter: 22.6%

What do the screens show for `Cc1nc2ccc(NC(=O)Cc3ccsc3)cc2s1`?
BRCA1 expr act: 11.2µM*; RORgamma inh: 8.7%; ELG1 DNA repair: inconclusive; p53 reactivator: 13.9%; Giardia kill: -1.8; VP16 counter: 10.2%

What do the screens show for `Cc1csc(NC(=O)CCCC(=O)O)c1-c1nc2ccccc2s1`?
BRCA1 expr act: 14.1%; RORgamma inh: -9.7%; ELG1 DNA repair: 16.2%; p53 reactivator: 2.3%; Giardia kill: 5.2; VP16 counter: inconclusive

How did Cc1c(Cl)cccc1NC(=O)CCN1C(=O)NC(C)(C)C1=O do in these assays?
BRCA1 expr act: 1.1%; ELG1 DNA repair: -0.2%; p53 reactivator: 3.8%; Giardia kill: -5.4

Results for CC(C)(C)c1ccc(-n2ncc3c2CCCC3NC(=O)CN2CCCC2=O)cc1 (configuration not stated) ?
BRCA1 expr act: -31.9%; RORgamma inh: inconclusive; ELG1 DNA repair: inconclusive; p53 reactivator: 4.4%; Giardia kill: 20.8; VP16 counter: 7.08µM*

How did CC(OC(=O)c1ccc(=O)n(Cc2ccccc2)n1)C(=O)Nc1cccc(Cl)c1 (configuration not stated) do in these assays?
BRCA1 expr act: 2.0%; ELG1 DNA repair: 6.3%; p53 reactivator: 1.4%; Giardia kill: 12.0

Results for Cc1cccc(NC(=S)NC(C)C(c2cccs2)N2CCN(C)CC2)c1C (configuration not stated) ?
BRCA1 expr act: -1.3%; RORgamma inh: inconclusive; ELG1 DNA repair: 13.8%; p53 reactivator: -0.5%; Giardia kill: inconclusive; VP16 counter: -8.9%

What do the screens show for `Clc1ccccc1/C=C/c1nc(-c2ccccn2)no1`?
BRCA1 expr act: inconclusive; RORgamma inh: 2.51µM*; ELG1 DNA repair: inconclusive; p53 reactivator: -5.6%; Giardia kill: inconclusive; VP16 counter: inconclusive

Results for O=C(CNC(=S)NC(=O)c1ccccc1Br)c1ccccc1 ?
BRCA1 expr act: -11.2%; RORgamma inh: 19.7%; ELG1 DNA repair: 13.9%; p53 reactivator: 2.1%; Giardia kill: -7.8; VP16 counter: -5.2%

Results for CC12CCC(C(=O)N(c3nccs3)C1=O)C2(C)C (configuration not stated) ?
BRCA1 expr act: -0.7%; Giardia kill: -4.2

How did COc1cccc(/C=N\NC(C)=O)c1OC/C=C/c1ccccc1 do in these assays?
BRCA1 expr act: -74.1%; RORgamma inh: 8.91µM*; ELG1 DNA repair: 20.6µM*; p53 reactivator: -0.1%; Giardia kill: -9.0; VP16 counter: 11.2µM*

Results for OC1C=C2CCN3Cc4cc5c(cc4C(C1O)C23)OCO5 (configuration not stated) ?
RORgamma inh: inconclusive; VP16 counter: 11.2µM*

How did COc1ccc(N2CCN(c3ncnc4c3[nH]c3ccccc34)CC2)cc1 do in these assays?
BRCA1 expr act: -31.5%; RORgamma inh: inconclusive; Giardia kill: 1.6; VP16 counter: 7.08µM*

What do the screens show for `C=C(C)COc1ccc(-c2[nH]ncc2Oc2ccc(OC)cc2)c(O)c1`?
BRCA1 expr act: 7.8%; RORgamma inh: 12.6µM*; ELG1 DNA repair: 28.4%; p53 reactivator: 18.3%; Giardia kill: 4.2; VP16 counter: inconclusive

Results for S=C(NCCc1ccccc1)N/N=C/c1c(Cl)cccc1Cl ?
BRCA1 expr act: 0.3%; RORgamma inh: 10µM*; ELG1 DNA repair: 8.4%; p53 reactivator: 5.8%; Giardia kill: -5.8; VP16 counter: 8.91µM*

What do the screens show for `CCc1nc2c(c(=O)[nH]1)C1(CCCC1)Cc1ccccc1-2`?
BRCA1 expr act: -14.0%; RORgamma inh: 17.3%; ELG1 DNA repair: 5.3%; p53 reactivator: -0.9%; Giardia kill: -6.2; VP16 counter: -6.0%

Results for CCCc1ncc(CN2CCC(C(=O)Nc3cccc(-c4cscn4)c3)CC2)cn1 ?
BRCA1 expr act: -11.8%; RORgamma inh: 10.2%; ELG1 DNA repair: 8.2µM*; p53 reactivator: 15.4%; Giardia kill: 9.4; VP16 counter: -15.0%

How did Cc1nc(-c2ccccn2)nc(SCC(=O)c2ccccc2)c1Cl do in these assays?
BRCA1 expr act: -29.4%; RORgamma inh: 3.98µM*; ELG1 DNA repair: inconclusive; p53 reactivator: -7.6%; Giardia kill: -14.3; VP16 counter: 11.2µM*

Screening data as filed in PubChem.
